Laboratory results: PubChem BioAssay
Active and inactive are the calls of the source.

Test: basal CRE-LacZ reporter activity in PC12 – cell-based, unstimulated, primary screen (AID 1145)
Settings: no forskolin, luminescence, 4.5 h, higher = more signal, called active from +8 up or from −8 down

z-score, inactive:
COc1ccc(C(O)C2C=CC3C(=O)N(Cc4ccccc4)C(=O)C3N2n2cnnc2)cc1OCc1ccccc1 (stereo not drawn) -0.424
COC(=O)[C@@]1(Cc2ccc(OC)cc2)[C@H]2c3cc(C(=O)N4CCCC4)n(Cc4ccc(C)c(F)c4F)c3C[C@H]2CN1C(=O)c1ccccc1 -1.15
CC(=O)NCCCC[C@@H]1NC(=O)[C@H]2C[C@@H](C(=O)NCCCCCCNC(=O)CS)[C@@H](c3ccc(O)cc3)N2C1=O -0.528
COCCOC(=O)N1C(=O)[C@@]2(c3cc(C#CC4(O)CCCCCC4)ccc31)[C@H](c1ccc(OCCO)cc1)N1[C@H](c3ccccc3)[C@H](c3ccccc3)OC(=O)[C@H]1[C@@H]2C(=O)N1CCN(c2ncccn2)CC1 0.346
CCCCCN1CC=CC23O[C@@H]4/C=C\CCC(C)OC(=O)C4[C@H]2C(=O)N(C(C)CO)[C@@H]3C1=O (stereo partly drawn) -1.17
COc1ccc(C#Cc2ccc3c(c2)[C@]2(C(=O)N3)[C@H](C(=O)NC[C@H](O)c3ccccc3)[C@H]3C(=O)O[C@H](c4ccccc4)[C@H](c4ccccc4)N3[C@@H]2c2ccc(O)cc2)cc1 -0.141
COc1ccc(C#Cc2ccc3c(c2)[C@]2(C(=O)N3)[C@H](c3ccccc3OCCO)N3[C@H](c4ccccc4)[C@H](c4ccccc4)OC(=O)[C@H]3[C@@H]2C(=O)Nc2nc3ccccc3s2)cc1 -1.28
CN1C(=O)C2C=CC(C(O)c3ccco3)N(Nc3ccccc3)C2C1=O (stereo not drawn) -0.133
